# From PubChem BioAssay
# Activity calls are given as the source filed them.
# How the values were obtained:
# Albumin (Bos taurus) = Albumin (Bos taurus) (UniProt P02769); experiment: compounds binding labelled BSA control protein – biochemical, small-molecule microarray, Alexa647 label, 635/667 nm fluorescence, artefact control for SMM control protein annotation, profiling panel (AID 1118); details: BSA-A647 binding, fluorescence 635 nm, higher = more signal;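 further: score merges 667 nm emission intensity and signal-to-noise per printed compound spot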
# Sequence of Albumin (Bos taurus) (P02769 whole entry, looked up): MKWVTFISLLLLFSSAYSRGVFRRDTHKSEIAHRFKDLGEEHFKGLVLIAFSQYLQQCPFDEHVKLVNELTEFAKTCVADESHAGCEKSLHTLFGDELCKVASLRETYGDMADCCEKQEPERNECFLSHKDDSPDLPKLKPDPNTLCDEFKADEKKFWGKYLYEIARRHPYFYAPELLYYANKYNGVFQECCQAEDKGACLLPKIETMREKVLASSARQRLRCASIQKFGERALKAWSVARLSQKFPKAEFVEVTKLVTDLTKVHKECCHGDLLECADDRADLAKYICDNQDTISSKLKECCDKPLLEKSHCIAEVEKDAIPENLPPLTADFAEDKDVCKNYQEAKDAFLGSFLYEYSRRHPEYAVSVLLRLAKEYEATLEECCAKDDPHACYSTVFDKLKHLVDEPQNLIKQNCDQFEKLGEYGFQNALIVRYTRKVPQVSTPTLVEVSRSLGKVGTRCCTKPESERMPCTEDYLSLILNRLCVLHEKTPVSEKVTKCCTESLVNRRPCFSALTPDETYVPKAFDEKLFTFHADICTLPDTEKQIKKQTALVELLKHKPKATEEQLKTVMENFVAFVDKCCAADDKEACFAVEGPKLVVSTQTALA
# [1] = probe aXIP binding to arrayed compounds – biochemical, NeuroSMM set, 635/667 nm fluorescence, primary screen (AID 1119); details: small-molecule microarray; higher = more signal, called active from +8 up or from −8 down unless noted;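 further: probe is the protein aXip251-270 applied at 1 µg/mL to compound-printed slides; binding of probe to printed compounds measured as 667 nm fluorescence plus signal to noise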
# [2] = probe aNOTCH3 binding on compound microarray – biochemical, small-molecule microarray, 635/667 nm fluorescence, primary screen (AID 1120); details: higher = more signal; small-molecule microarray, probe aNOTCH3, fluorescence unless noted;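 further: probe is a biotin-tagged antibody raised against NOTCH3 rather than NOTCH3 protein; score merges spot fluorescence near 667 nm with spot signal to noise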
# [3] = probe aNOTCH2 binding on compound microarray – biochemical, small-molecule microarray, 635/667 nm fluorescence, primary screen (AID 1121); details: higher = more signal; small-molecule microarray, probe aNOTCH2, fluorescence unless noted;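 further: score merges feature fluorescence read at 667 nm with its signal to noise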
# [4] = biological target: Carbonic anhydrase 2 (Homo sapiens) (UniProt P00918); experiment: compounds binding carbonic anhydrase 2 – biochemical, small-molecule microarray, Alexa647-labelled CAII, profiling panel (AID 1122); details: CAII-A647 binding fluorescence, higher = more signal
# [5] = COS7 lysate on small-molecule microarray, probe aHis, 635 nm (AID 1123); details: higher = more signal; small-molecule microarray, COS7 cell lysate, probe aHis, fluorescence unless noted;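 further: z-score combines 667nm fluorescence intensity with signal-to-noise per printed compound spot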
# [6] = probe aLAP1 signal on lysate-treated microarray – cell lysate, small-molecule microarray, COS7 lysate, primary screen (AID 1124); details: higher = more signal; small-molecule microarray, COS7 cell lysate, probe aLAP1, fluorescence unless noted;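 further: lysate comes from COS7 cells expressing LAP1 and is applied at 0.3 µg/mL; score merges spot fluorescence near 667 nm with signal-to-noise over triplicate slides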
# Sam68 (KHDRBS1) = experiment: compounds binding KHDRBS1 protein – biochemical, small-molecule microarray, 635 nm fluorescence, primary screen (AID 1125); details: higher = more signal;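 further: score merges 667 nm channel intensity with signal to noise over triplicate slides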
# [7] = system: Chordin-like protein 2 (CHRDL2); experiment: compounds binding chordin-like 2 – biochemical, small-molecule microarray, 635 nm fluorescence, primary screen (AID 1126); details: fluorescence 635 nm, higher = more signal;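 further: printed compound slides probed with Chrdl2 protein at 4 µg/mL for 1 h at 4 C; score merges 667 nm emission intensity with signal to noise over three replicate slides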
# [8] = biological target: Concanavalin-A (Canavalia ensiformis) (UniProt P02866); experiment: compounds binding concanavalin A lectin – biochemical, small-molecule microarray, Alexa647 label, 635 nm, artefact control for SMM control protein annotation, primary screen (AID 1127); details: ConA-A647 binding fluorescence, higher = more signal;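 further: z combines 667 nm emission intensity with signal-to-noise across three replicate slides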
# Sequence of Concanavalin-A (Canavalia ensiformis) (P02866 whole entry, looked up): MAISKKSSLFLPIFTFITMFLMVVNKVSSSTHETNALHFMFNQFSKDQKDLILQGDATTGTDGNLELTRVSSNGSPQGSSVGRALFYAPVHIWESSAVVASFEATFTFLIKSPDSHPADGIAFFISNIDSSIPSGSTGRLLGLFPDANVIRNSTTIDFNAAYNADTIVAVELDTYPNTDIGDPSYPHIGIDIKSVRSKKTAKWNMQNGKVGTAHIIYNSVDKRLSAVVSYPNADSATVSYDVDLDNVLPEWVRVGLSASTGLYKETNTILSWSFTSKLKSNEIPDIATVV
# [9] = compounds binding Alexa647 anti-His antibody – biochemical, small-molecule microarray, 635 nm fluorescence, artefact control for SMM control protein annotation, primary screen (AID 1128); details: higher = more signal;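 further: score merges feature fluorescence with signal-to-noise for each printed compound spot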
# [10] = system: Human papillomavirus type 1a E7 protein (residues 1-88); experiment: HPV1a E7 small-molecule binders, primary screen, biochemical, small-molecule microarray, residues 1-88, 635 nm (AID 1129); details: small-molecule microarray binding, fluorescence 635 nm; higher = more signal
# [11] = biological target: Focal adhesion kinase 1 (Homo sapiens) (UniProt Q05397); experiment: PTK2 protein binding on printed compound slides – biochemical, small-molecule microarray, 635/667 nm fluorescence, BSA, DTT, primary screen (AID 1130); details: 635 nm fluorescence, higher = more signal;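 further: composite of spot emission at 667 nm and signal to noise over triplicate slides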
# Sequence of Focal adhesion kinase 1 (Homo sapiens) (Q05397 whole entry, looked up): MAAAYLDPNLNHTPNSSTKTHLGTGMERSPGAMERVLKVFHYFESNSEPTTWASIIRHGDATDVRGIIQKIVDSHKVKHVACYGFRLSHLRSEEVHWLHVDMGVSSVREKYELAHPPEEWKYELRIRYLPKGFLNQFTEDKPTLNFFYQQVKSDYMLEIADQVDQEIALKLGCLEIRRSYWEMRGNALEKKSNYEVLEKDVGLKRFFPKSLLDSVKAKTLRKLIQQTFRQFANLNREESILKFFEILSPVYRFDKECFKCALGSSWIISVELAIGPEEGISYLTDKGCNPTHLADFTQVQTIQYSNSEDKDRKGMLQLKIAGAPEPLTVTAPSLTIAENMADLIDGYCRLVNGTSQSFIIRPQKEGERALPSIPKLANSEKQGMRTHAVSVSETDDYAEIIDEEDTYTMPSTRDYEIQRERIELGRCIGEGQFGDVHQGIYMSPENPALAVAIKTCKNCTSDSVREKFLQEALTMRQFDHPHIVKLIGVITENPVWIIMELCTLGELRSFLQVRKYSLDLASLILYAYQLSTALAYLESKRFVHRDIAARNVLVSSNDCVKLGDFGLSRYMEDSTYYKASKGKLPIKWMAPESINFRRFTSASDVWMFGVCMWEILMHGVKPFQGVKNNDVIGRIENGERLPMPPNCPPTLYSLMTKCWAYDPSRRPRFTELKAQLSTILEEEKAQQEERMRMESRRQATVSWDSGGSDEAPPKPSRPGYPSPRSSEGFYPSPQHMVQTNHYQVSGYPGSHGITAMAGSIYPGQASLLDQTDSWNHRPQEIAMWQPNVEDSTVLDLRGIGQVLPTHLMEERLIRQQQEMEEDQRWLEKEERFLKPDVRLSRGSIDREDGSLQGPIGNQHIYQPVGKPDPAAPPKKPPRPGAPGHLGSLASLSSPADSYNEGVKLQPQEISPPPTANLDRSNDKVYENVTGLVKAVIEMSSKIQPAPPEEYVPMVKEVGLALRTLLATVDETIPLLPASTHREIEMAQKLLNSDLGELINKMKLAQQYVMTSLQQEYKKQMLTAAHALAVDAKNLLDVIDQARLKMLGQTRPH
# [12] = system: Fibrinogen (Alexa647-labelled); experiment: Alexa647-fibrinogen binding to printed small molecules – biochemical, small-molecule microarray, 635/667 nm fluorescence, artefact control for SMM control-protein annotation, profiling panel (AID 1131); details: fibrinogen-A647 binding fluorescence, higher = more signal;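 further: z-score merges 667 nm fluorescence with per-spot signal-to-noise over triplicate slides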
# [13] = biological target: Follistatin (Homo sapiens) (UniProt P19883); experiment: FST protein binding to printed compounds – biochemical, small-molecule microarray, 635/667 nm fluorescence, primary screen (AID 1132); details: 635 nm fluorescence, higher = more signal
# Sequence of Follistatin (Homo sapiens) (P19883 whole entry, looked up): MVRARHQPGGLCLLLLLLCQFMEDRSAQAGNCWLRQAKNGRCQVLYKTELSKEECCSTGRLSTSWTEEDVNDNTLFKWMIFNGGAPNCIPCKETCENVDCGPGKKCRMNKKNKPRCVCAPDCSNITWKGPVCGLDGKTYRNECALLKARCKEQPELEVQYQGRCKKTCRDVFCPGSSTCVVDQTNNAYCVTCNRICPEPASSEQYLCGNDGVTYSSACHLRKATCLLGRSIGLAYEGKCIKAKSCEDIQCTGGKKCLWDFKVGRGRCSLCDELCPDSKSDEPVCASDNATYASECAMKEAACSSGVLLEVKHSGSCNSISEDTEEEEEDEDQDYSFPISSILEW
# [14] = biological target: Fibroblast growth factor 2 (Homo sapiens) (UniProt P09038); experiment: basic fibroblast growth factor binding to printed compounds – biochemical, small-molecule microarray, 635/667 nm fluorescence, primary screen (AID 1133); details: FGF2, fluorescence 635/667, higher = more signal
# Sequence of Fibroblast growth factor 2 (Homo sapiens) (P09038 whole entry, looked up): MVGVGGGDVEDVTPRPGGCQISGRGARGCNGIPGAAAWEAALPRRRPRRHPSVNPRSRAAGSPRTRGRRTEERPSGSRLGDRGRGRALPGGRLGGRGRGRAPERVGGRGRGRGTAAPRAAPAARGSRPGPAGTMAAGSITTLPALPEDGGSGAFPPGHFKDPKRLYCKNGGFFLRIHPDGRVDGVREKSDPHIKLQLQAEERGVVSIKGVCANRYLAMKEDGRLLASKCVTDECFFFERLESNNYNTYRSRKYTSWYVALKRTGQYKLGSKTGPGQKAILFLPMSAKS
# [15] = JC-1 mitochondrial potential readout, lung cancer cells – cell-based, A549, JC-1 fluorescence, basal, 24 h, 100 nL, profiling panel (AID 1138); details: higher = more signal;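 further: A549 lung adenocarcinoma cells under basal conditions with no added stimulus; test concentration not given here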
# Lefty1 = Lefty1 protein binding to printed compounds – biochemical, small-molecule microarray, 635/667 nm fluorescence, primary screen (AID 1139); details: fluorescence 635/667, higher = more signal
# [16] = system: wheat germ agglutinin (Triticum aestivum), Alexa647-labelled; experiment: Alexa647-WGA lectin binding to printed small molecules – biochemical, small-molecule microarray, 635/667 nm fluorescence, artefact control for SMM control-protein annotation, profiling panel (AID 1140); details: WGA-A647 binding, 635 nm fluorescence, higher = more signal;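 further: score merges 667 nm feature emission with signal to noise over triplicate slides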
# [17] = biological target: Luciferin 4-monooxygenase (Photinus pyralis) (UniProt P08659); experiment: inhibition of purified Photinus pyralis luciferase – biochemical, luminescence, purified enzyme, 2006 set, primary screen (AID 1141); details: purified firefly luciferase, SteadyGlo luminescence, 30 min; higher = more signal, called active from +8 up or from −8 down unless noted;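 further: cell-free assay with purified firefly luciferase at 100 ng per well in PBS; test concentration not given here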
# Sequence of Luciferin 4-monooxygenase (Photinus pyralis) (P08659 whole entry, looked up): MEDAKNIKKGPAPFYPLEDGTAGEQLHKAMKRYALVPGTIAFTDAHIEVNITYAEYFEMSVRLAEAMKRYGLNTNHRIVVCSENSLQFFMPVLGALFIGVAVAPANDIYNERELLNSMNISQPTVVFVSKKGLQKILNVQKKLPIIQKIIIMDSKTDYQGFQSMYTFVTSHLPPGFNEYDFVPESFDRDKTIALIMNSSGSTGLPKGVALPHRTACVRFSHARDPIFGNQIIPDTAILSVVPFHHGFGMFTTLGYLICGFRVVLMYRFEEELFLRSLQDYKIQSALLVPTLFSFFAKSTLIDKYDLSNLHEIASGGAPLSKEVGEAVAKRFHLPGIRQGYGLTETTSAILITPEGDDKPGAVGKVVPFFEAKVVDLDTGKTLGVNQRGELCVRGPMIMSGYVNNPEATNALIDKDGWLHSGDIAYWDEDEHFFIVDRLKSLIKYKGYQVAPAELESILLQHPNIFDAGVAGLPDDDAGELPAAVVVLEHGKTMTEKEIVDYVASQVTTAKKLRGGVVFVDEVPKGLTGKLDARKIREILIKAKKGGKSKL
Compound,composite z-score (Albumin (Bos taurus)),composite Z-score [1],composite z-score [2],composite z-score [3],composite z-score [4],composite z-score [5],composite z-score [6],composite z-score (Sam68 (KHDRBS1)),composite z-score [7],composite z-score [8],composite z-score [9],composite z-score [10],composite z-score [11],composite z-score [12],composite z-score [13],composite z-score [14],z-score [15],composite z-score (Lefty1),composite z-score [16],z-score [17]
COC(=O)[C@@]1(Cc2ccccc2)[C@H]2c3cc(C(=O)N(C)C)n(C)c3C[C@H]2CN1C(=O)c1ccccc1,0.958,-0.183 (inactive),0.165,0.111,0.839,3.26,1.29,-0.299,-0.652,0.396,1.18,0.898,0.144,0.84,-0.21,0.125,-0.0935,-0.627,0.668,1.59 (inactive)
CN1CCC(c2ccc(CO)cc2)=CC1c1cccs1 (stereo not given),-0.105,0.204 (inactive),0.956,-0.14,0.737,-0.563,0.179,-1.28,1.35,0.199,0.399,-0.668,0.903,-0.28,0.699,0.0576,0.389,1.35,0.244,-1.16 (inactive)
O=P(c1ccccc1)(c1ccccc1)N1CC2(CC2)CC(O)(c2ccccc2)C1 (stereo not given),0.498,0.284 (inactive),0.392,0.193,0.835,3.3,1.19,0.584,-0.31,0.462,1.11,0.805,1.26,0.77,-0.541,-0.955,0.542,-1.17,0.546,2.44 (inactive)
CCCC=C(CCC)[C@@H](NP(=O)(c1ccccc1)c1ccccc1)c1ccccc1,0.377,0.655 (inactive),0.0873,-0.053,-0.0222,0.122,-0.264,0.986,-0.141,1.07,0.0583,1.03,0.206,0.819,0.139,0.407,1.23,0.169,0.207,1.19 (inactive)
C=C(CC1(C(C)NP(=O)(c2ccccc2)c2ccccc2)CC1)c1ccccc1 (stereo not given),0.314,-0.589 (inactive),0.143,0.038,0.596,3.14,0.425,1.18,-0.0819,0.711,2.95,1.25,0.788,0.94,0.3,-0.34,-0.147,0.0368,0.501,2.67 (inactive)
COC(=O)NCC=Cc1nc(CCC=CC(=O)O[C@H]2CC3CC(=O)O[C@@H](C=CCC(C)C)C[C@@H]4CC[C@H](C)[C@@H](C[C@@H](OC)C[C@H](C2)O3)O4)co1,-0.27,0.0506 (inactive),-0.095,-0.14,-0.303,-0.263,0.411,-1.03,-0.647,-1.63,-0.106,-1.42,-0.422,-1.2,-0.822,-0.43,1.88,-0.422,-0.777,-0.0363 (inactive)
COC(=O)[C@@]1(Cc2ccccc2)[C@H]2c3cc(C(=O)N(C)C)[nH]c3C[C@H]2CN1C(=O)c1ccccc1,0.772,-0.0667 (inactive),-0.0017,-0.0193,0.896,-0.0769,0.0772,-1.41,-0.219,-0.394,0.523,-1.26,-0.206,-0.0736,-0.426,-0.387,0.825,-1.29,-0.09,2.27 (inactive)
COC(=O)C1(C)C=C2C(=C(C)C(=O)C2C)CN1 (stereo not given),0.395,0.727 (inactive),-0.219,0.0145,0.917,2.82,1.46,-0.326,-0.471,-2.16,0.207,0.111,0.885,-1.52,-0.0995,-0.755,-1.82,-0.868,-0.0605,2.34 (inactive)
